# A3A deaminase – APOBEC3A ssDNA deaminase inhibitors, primary screen, selectivity assay for APOBEC3G inhibitor project, biochemical, FAM/TAMRA oligo cleavage fluorescence. inhibition, % at 20 µM. AID 493011, 2011. 330,000 compounds, 0.41% hits. DNA dC->dU-editing enzyme APOBEC-3A (Homo sapiens), P31941. recombinant A3A, FAM/TAMRA ssDNA deamination fluorescence;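 active means at least 40% inhibition at 20 µM here, with at most 30% in a related deaminase screen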;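 further: plate controls were A3A with DMSO for no effect and wells lacking A3A enzyme for full effect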
# Target sequence (P31941 whole entry, looked up): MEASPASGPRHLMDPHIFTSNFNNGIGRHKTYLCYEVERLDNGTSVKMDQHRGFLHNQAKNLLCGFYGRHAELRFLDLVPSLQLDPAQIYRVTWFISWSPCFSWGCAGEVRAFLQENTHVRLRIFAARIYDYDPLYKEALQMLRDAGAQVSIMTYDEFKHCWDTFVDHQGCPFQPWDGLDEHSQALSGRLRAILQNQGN
# PHOSPHO1 block – PubChem AID 1565; 290,000 compounds, 1.1% hits; Phosphoethanolamine/phosphocholine phosphatase (Homo sapiens), Q8TCT1; inhibition, % at 13.3 µM; recombinant PHOSPHO1, absorbance phosphatase assay; in the data active means inhibition above about 60%
# Target sequence (Q8TCT1 whole entry, looked up): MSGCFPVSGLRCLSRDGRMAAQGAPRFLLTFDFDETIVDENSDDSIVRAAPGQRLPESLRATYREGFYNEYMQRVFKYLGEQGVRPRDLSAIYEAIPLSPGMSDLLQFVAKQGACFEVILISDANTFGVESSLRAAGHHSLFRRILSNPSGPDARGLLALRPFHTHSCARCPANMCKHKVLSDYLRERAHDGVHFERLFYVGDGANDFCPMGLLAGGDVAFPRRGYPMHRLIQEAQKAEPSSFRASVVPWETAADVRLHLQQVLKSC
# MLLE-PAM2 inh – inhibitors of PABP1 MLLE–PAM2 peptide binding, primary screen, biochemical, fluorescence polarization, FITC-PAM2, GST-MLLE | Polyadenylate-binding protein 1 (Homo sapiens), P11940 | inhibition, % at 20 µM | 360,000 compounds, 0.36% hits; in the data active means inhibition above about 35%, passing the limit was not always enough;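 further: plate controls were DMSO wells with GST-MLLE for no effect and wells lacking GST-MLLE protein for full effect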
# eIF4H inh – human eIF4H binding inhibitors, primary screen, translation initiation inhibitor project, biochemical, uHTS, fluorescence polarization; 290,000 compounds, 0.94% hits; eIF4H fluorescence polarization binding assay; inhibition, % at 35 µM; Eukaryotic translation initiation factor 4H (Homo sapiens), Q15056; AID 2012, 2009;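 further: calls also rest on retests at 20 µM and on dose response follow-up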
# A3G deaminase – APOBEC3G DNA deaminase inhibitors, primary screen, biochemical, fluorescence, single-stranded DNA substrate, uHTS | recombinant A3G, ssDNA deamination FAM/TAMRA fluorescence | 330,000 compounds, 0.28% hits | inhibition, % at 20 µM | AID 493012, 2011;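 active means inhibition of at least 40% at 20 µM, with no more than 30% in the related APOBEC3A deaminase screen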;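 further: plate controls were DMSO wells with A3G for no effect and wells lacking A3G enzyme for full effect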
# PABP polyA inh – PABP poly(A) RNA binding inhibitors, primary screen, biochemical, fluorescence polarization, uHTS. Polyadenylate-binding protein 1 (Homo sapiens), P11940. AID 2014, 2009. calls only at 35 µM. 290,000 compounds, 1% hits;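 further: calls also rest on retests at 20 µM and on dose response follow-up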
# Active calls of the source: *; i = inactive; x = not tested or not shown; + = active, no number. An excerpt weighted towards active compounds, which were near 2.6% of everything screened. Unless noted, how the calls were made is not given here.
SMILES,A3A deaminase,PHOSPHO1 block,MLLE-PAM2 inh,eIF4H inh,A3G deaminase,PABP polyA inh
COc1ccc(-c2coc3c(C)c4oc(=O)c(CCC(=O)O)c(C)c4cc23)cc1,-2,11,5,-2,-4,i
NS(=O)(=O)c1ccc(-c2ccc(/C=N/Nc3ccc(C(=O)O)cc3)o2)cc1,21,32,-40,56*,11,i
CCOC(=O)c1cc(C)sc1/N=C/C1=C(O)CCCC1=O,1,12,29,55*,-3,+
COC(=O)C1=C(C)N(Cc2ccccc2)C(=NCc2cccc(Cl)c2)N[C@H]1c1cccc(F)c1,0,x,-11,x,-4,x
Cc1ccc(CN2CCNC(=O)C2CC(=O)NC2CCCCCC2)cc1 (stereo unspecified),-1,43,3,-1,-1,i
CCNC(=O)c1c(N)sc2c1CCCCC2,6,45,x,62*,6,+
O=C(CSc1cccc2cccnc12)N/N=C/c1ccc(O)cc1,6,32,8,1,0,i
Cc1ccc(C(=O)N2CCN(S(=O)(=O)c3ccccc3[N+](=O)[O-])CC2)o1,13,2,-9,51*,-7,i
Cc1cccc2c(Cl)cc(=O)[nH]c12,-1,-4,x,4,-4,i
CC(=O)C(Sc1ccc2nnc(-c3ccc(F)cc3)n2n1)C(C)=O,-8,89*,30,-4,-13,i
CCN(CC)C(=O)CSC1=C(C#N)C(c2cccs2)C=C(C)N1 (stereo unspecified),-3,94*,-25,11,-2,i
CN1CCN(C(=O)C2CCCN(S(=O)(=O)c3ccc(Cl)cc3)C2)CC1 (stereo unspecified),-2,65*,8,13,-7,i
Cc1ccc(C2(C)NC(=O)N(CC(=O)NCc3ccccc3Cl)C2=O)cc1 (stereo unspecified),-2,37,4,-6,-5,i
O=C(CCS(=O)(=O)c1ccc(F)cc1)Nc1nnc(-c2ccc(F)cc2)o1,3,x,5,x,-13,x
Cc1ccccc1C(=O)Nc1ccc(C(=O)O)cc1NC(=O)c1ccccc1C,0,x,9,2,-10,i
COc1cccc(CN2CCC(Oc3ccc(C(=O)NCc4ccccn4)cc3)CC2)c1O,0,-12,-7,-6,1,i
CCN1C(=S)SC(=O)C1=C1C=C(C)N(Cc2ccco2)C(C)=C1,1,66*,-76,14,-2,i
CCN(Cc1ccccc1)C(c1cc2cc(C)ccc2[nH]c1=O)c1nnnn1CCOC (stereo unspecified),0,74*,9,-6,-3,i
CC/C(C)=N/Nc1nc(-c2cc3cccc(OC)c3oc2=O)cs1,1,25,-7,52,0,i
O=[N+]([O-])c1cccc2c3c([nH]c12)CCCC3,-1,46,-4,3,-4,i
O=C(CN1C(=O)S/C(=C\c2ccc(C(=O)O)cc2)C1=O)Nc1ccccc1,-7,5,25,-4,-1,i
Cc1ccc(C2(CCNCc3ccc(N(C)C)cc3)CCOC(C(C)C)C2)cc1 (stereo unspecified),3,64*,-6,-2,-12,i
CCCCSCCCNC(=O)c1ccc(CS(=O)(=O)c2ccccc2OC)o1,-3,20,11,10,-1,i
O=C1C=CC(=O)N1c1cccc(-c2ccccc2)c1,-5,78*,30,-10,22,i
CCC(C(=O)N1CCN(Cc2ccc3c(c2)OCO3)CC1)n1c(=O)[nH]c2ccccc2c1=O (stereo unspecified),0,70*,0,-2,3,i
SMILES,A3A deaminase,PHOSPHO1 block,MLLE-PAM2 inh,eIF4H inh,A3G deaminase,PABP polyA inh
CC(=O)c1ccc(NC(=S)Nc2ccc(Br)c(Cl)c2)cc1,-4,-16,44*,-10,-7,i
COc1ccc(C2C(C(=O)c3ccc(C)o3)=C(O)C(=O)N2c2cc(C)on2)cc1OC (stereo unspecified),4,60*,12,-8,-2,i
Cc1cccc(C(=O)Nc2ccc(C(=O)N3CCCCC3C)cc2)c1 (stereo unspecified),-2,58,-6,-7,2,i
COc1cc(/C=N/OCC(=O)Nc2ccc(OC(F)F)cc2)ccc1OCc1ccccc1,2,-15,-57,66*,-6,i
O=C(O)c1ccc(NC(=O)c2cccc(S(=O)(=O)Nc3ccc(C(=O)O)cc3)c2)cc1,2,3,12,2,3,i
CCOC(=O)CSc1ccc(S(=O)(=O)N2CCCC2)cc1[N+](=O)[O-],-5,-13,11,+,-16,+
O=C(N/N=C/C=C/c1ccco1)c1cccnc1,17,6,27,64*,8,+
COC(=O)c1cc(S(=O)(=O)N2CCCCC2)c[nH]1,-3,36,2,x,-8,x
Nc1ccc(/C=C/C(=O)c2cccs2)cc1,-6,-11,-113,65*,-13,i
CCn1c(-c2ccc(F)cc2)n[nH]c1=S,14,-10,-16,-14,34,i
COc1cc(/C=N/NC(=O)Cn2cnc3c2c(=O)n(C)c(=O)n3C)ccc1O,0,25,-11,-2,-1,i
Cc1ccc(SCC2(O)CCN(C(=O)c3ccc(Cl)cc3)CC2)cc1,8,62*,12,-2,12,i
Cn1cnnc1SCC(=O)Nc1sc2c(c1C(N)=O)CCC2,63,36,3,76*,56,+
C#CCN1C(=O)S/C(=C\c2cc3c(cc2OC)OCO3)C1=O,-8,34,-45,15,-7,i
Cc1ccc2oc(-c3cccc(NC(=O)/C=C/c4cccc([N+](=O)[O-])c4)c3C)nc2c1,-2,12,4,5,-7,i
Oc1ccc(C2Nc3cccc4cccc(c34)N2)c(O)c1,-2,42,7,89*,2,+
CC1(C)CC[C@]2(C(=O)n3ccnc3)CC[C@]3(C)[C@H](C(=O)C=C4[C@@]5(C)C=C(C#N)C(=O)C(C)(C)[C@@H]5CC[C@]43C)[C@@H]2C1,x,x,27,x,x,x
CN(Cc1ccccc1)C(=O)c1[nH]cnc1C(=O)Nc1nccs1,0,x,13,x,-9,x
O=C(CSc1ccc(-c2ccncc2)nn1)c1ccccc1,-4,3,38*,-8,-7,i
CCC(C)[C@H](N)c1nnc(SCC(=O)c2ccc(Cl)cc2)o1 (stereo partly specified),-3,79*,0,-3,-6,i
CCOC(=O)Cn1c(=S)[nH]c2c(oc3ccc(Cl)cc32)c1=O,-4,93*,-62,-10,-6,i
O=c1[nH]c(Nc2ccccc2Cl)cc2ccccc12,-5,x,12,x,-8,x

# Screening data: PubChem BioAssay, Sanford-Burnham Center for Chemical Genomics
